High-throughput results deposited in PubChem by National Center for Advancing Translational Sciences (NCATS).
An excerpt weighted towards active compounds, which were near 10% of everything screened.
HP1b chromo inh: HTS for Inhibitors of HP1-beta Chromodomain Interactions with Methylated Histone Tails | AID 540317, 2011 | Potency, µM (highest dose often 114 µM), most hits filed as inhibitors | hit rate 0.56% among 390,000 | AlphaScreen HP1-beta / biotin-H3K9me3 peptide binding; also: nearly all actives have a fitted effect of over 70% in size
Target sequence (P83916 whole entry, looked up): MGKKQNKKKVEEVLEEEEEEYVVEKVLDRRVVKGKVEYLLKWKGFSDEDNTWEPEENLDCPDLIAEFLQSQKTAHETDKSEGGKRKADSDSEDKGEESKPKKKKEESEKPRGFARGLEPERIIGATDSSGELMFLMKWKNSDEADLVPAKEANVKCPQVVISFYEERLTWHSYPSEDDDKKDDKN
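Compound inhibition of the preformed complex between 50 nM HP1-beta and 50 nM biotinylated H3K9me3 peptide was read by AlphaScreen. Buffer was PBS pH 7.4 with 0.01% Tween-20. Incubations ran 30 min at room temperature, with 10 ug/mL donor/acceptor beads.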
BAZ2B block: qHTS Assay for Inhibitors of BAZ2B; AID 504333, 2011; AlphaScreen BAZ2B-H3K14Ac peptide displacement; Potency, µM (doses to about 114 µM), actives largely listed as inhibitors; Bromodomain adjacent to zinc finger domain protein 2B (Homo sapiens), Q9UIF8; hit rate 4.4% among 360,000; also: nearly all actives have a fitted effect of over 60% in size
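In this displacement format the biotinylated H3(5-23) peptide acetylated at Lys14 serves as ligand at 50 nM, with BAZ2B at 50 nM in PBS pH 7.4 containing 0.01% Tween-20. Donor and acceptor beads are 10 ug/mL final.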
Six1-Eya2 inh: qHTS Assay for Inhibitors of the Six1/Eya2 Interaction; AlphaScreen GST-Six1/His-Eya2 binding, biochemical; active compounds read low; activity change, % (no concentration beside the values); hit rate 0.56% among 360,000; AID 651725, 2012; in the data active = activity change below about -65%; inconclusive = mostly about -30% to -63%
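Six1/Eya2 binding was read as AlphaScreen signal after compounds were pinned into GST-Six1 plus His-tagged Eya2 (5X stock 250/500 nM) in pH 8.0 Tris/NaCl/TCEP buffer, beads added, then incubated 1 h, 37 C, dark.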
CtBP-E1A inh: qHTS Assay for Inhibitors of the CtBP/E1A Interaction | CtBP / adenovirus E1A interaction (AlphaScreen) | AlphaScreen GST-E1A/His-CtBP binding, 1536-well; active compounds read low | activity change, % (test concentration not listed) | hit rate 0.49% among 340,000 | AID 651724, 2012; in the data active = activity change below about -65%; inconclusive = mostly about -30% to -63%
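AlphaScreen with 125 nM GST-E1A and 125 nM His-CtBP (5X stocks) in Tris pH 8.0, 300 mM NaCl, BSA, Tween 20, TCEP. Compounds preincubated 2 h at 37 deg C, then glutathione donor/nickel acceptor beads added for 1 h at 37 deg C in dark.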
G9a block: qHTS Assay for Inhibitors of Histone Lysine Methyltransferase G9a; Histone-lysine N-methyltransferase EHMT2 (Homo sapiens), Q96KQ7; G9a H3K9 monomethylation, AlphaScreen, 2 h; Potency, µM (top dose mostly 102 µM), actives largely listed as inhibitors; hit rate 8.8% among 350,000; AID 504332, 2011; also: nearly all actives have a fitted effect of over 75% in size
Target sequence (Q96KQ7 913-1193 limits assumed): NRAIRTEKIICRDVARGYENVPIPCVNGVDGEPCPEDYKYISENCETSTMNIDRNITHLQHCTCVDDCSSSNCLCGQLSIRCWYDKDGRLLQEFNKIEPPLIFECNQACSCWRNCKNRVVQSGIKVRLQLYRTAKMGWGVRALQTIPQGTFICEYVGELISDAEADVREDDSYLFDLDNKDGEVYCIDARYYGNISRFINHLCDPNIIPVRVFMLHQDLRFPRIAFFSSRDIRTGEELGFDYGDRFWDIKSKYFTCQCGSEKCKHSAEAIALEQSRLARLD
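G9a (20 nM) preincubated 15 min RT with compounds, then 500 nM biotinylated H3K9 peptide and 20 uM SAM added; 2 h RT reaction. Monomethyl-H3K9 product detected by AlphaScreen with anti-H3K9me1 antibody, streptavidin donor and anti-rabbit IgG acceptor beads.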
JMJD2A Tudor inh: qHTS Assay for Inhibitors of JMJD2A-Tudor Domain; AID 504339, 2011; hit rate 4.4% among 390,000; Lysine-specific demethylase 4A (Homo sapiens), O75164; Potency, µM (doses to about 114 µM), usual class: inhibitors; AlphaScreen JMJD2A-Tudor / H3K4me3 peptide binding; also: nearly all actives have a fitted effect of over 50% in size
ME-1 growth: qHTS Assay for Compounds Blocking the Interaction Between CBF-beta and RUNX1 for the Treatment of Acute Myeloid Leukemia: ME-1 cellular proliferation; shares compounds with BAZ2B block; ME-1 cell proliferation, ATP luminescence, 48 h; Potency, µM (highest dose often 56.1 µM), most hits filed as inhibitors; hit rate 20% among 140
Large screens that a line does not name were inactive (follow-up assays come after a bar, where shown); ! = not active in a repeat. Unless noted, calls follow the shape of the dose curve; as a rule, active = well fitted curve in the direction sought with a large enough effect; inconclusive = small, poorly fitted or top-dose-only effect, or another doubt; inactive = no such curve, though single readings can be large; an effect the other way counts as inactive or inconclusive.

Cc1nn(-c2ccccc2)c(Cl)c1/C=N\NC(=O)c1cnccn1	none
Cn1nc(-c2ccc(C(=O)Nc3ccc(OC(F)(F)F)cc3)cc2)c2ccccc2c1=O	none (no result: Six1-Eya2 inh, CtBP-E1A inh)
CCCCC12CN3CC(C)(CN(C1)C3c1ccccn1)C2=O (stereo not drawn)	BAZ2B block 8.91µM, G9a block 0.631µM, JMJD2A Tudor inh 25.1µM (no result: Six1-Eya2 inh, CtBP-E1A inh)
CN(N=O)c1ccc(O)c(O)c1	G9a block 0.501µM (no result: HP1b chromo inh, BAZ2B block, Six1-Eya2 inh, CtBP-E1A inh, JMJD2A Tudor inh) | ME-1 growth inactive
Cc1ccc(Cn2cccc(C(=O)Nc3ccc(C)c(Cl)c3)c2=O)cc1	none (no result: Six1-Eya2 inh, CtBP-E1A inh)
COc1ccc(NC(=O)N2CCCC3(CCN(C(=O)Oc4ccccc4)CC3)C2)cc1	none (no result: HP1b chromo inh, BAZ2B block, Six1-Eya2 inh, CtBP-E1A inh, JMJD2A Tudor inh)
Cc1ccc(CNCc2c(C(=O)O)n(Cc3ccccc3C)c3cc(C)ccc23)cc1	none (no result: Six1-Eya2 inh, CtBP-E1A inh)
NCCc1cc(O)c(O)cc1O	HP1b chromo inh 28.2µM, Six1-Eya2 inh inconclusive, JMJD2A Tudor inh 10µM (no result: BAZ2B block) | ME-1 growth inconclusive
CCOc1cccc(OCCOCCN2CCCC2)c1	HP1b chromo inh inconclusive, BAZ2B block inconclusive, G9a block inconclusive, JMJD2A Tudor inh 7.94µM
CCOc1nc(NC(C)C)nc(N2CC3CC(C2)c2cccc(=O)n2C3)n1 (stereo not drawn)	HP1b chromo inh inconclusive, JMJD2A Tudor inh 20µM (no result: CtBP-E1A inh)
O=C(O)CCCCC1SCC2NC(=O)NC21 (stereo not drawn)	HP1b chromo inh inconclusive, BAZ2B block 0.794µM, G9a block 7.94µM!, JMJD2A Tudor inh 11.2µM | ME-1 growth inactive
O=C(Nc1cc(C(F)(F)F)cc(C(F)(F)F)c1)c1cccn(Cc2ccccc2Cl)c1=O	none (no result: Six1-Eya2 inh, CtBP-E1A inh)
COC(C/C=C/C=C/CC/C=C\CC(C)/C=C\C(=C/C(=O)O)CC(=O)O)/C(C)=C\C=C(/C)C(=O)O (stereo not drawn)	none (no result: HP1b chromo inh, BAZ2B block, Six1-Eya2 inh, CtBP-E1A inh, JMJD2A Tudor inh)
c1ccc2sc(C3(NCC4CC4)CCCCC3)cc2c1	none (no result: HP1b chromo inh, BAZ2B block, Six1-Eya2 inh, CtBP-E1A inh, JMJD2A Tudor inh)
C[C@]12C=CC(=O)C=C1CCC1C2=CC[C@]2(C)[C@@H](C(=O)CN3CCN(c4cc(N5CCCC5)nc(N5CCCC5)n4)CC3)CC[C@@H]12 (stereo partly drawn)	G9a block 39.8µM (no result: HP1b chromo inh, BAZ2B block, Six1-Eya2 inh, CtBP-E1A inh, JMJD2A Tudor inh)
C=CC[N+](C)(C)c1ccc(CCC(=O)CCc2ccc([N+](C)(C)CC=C)cc2)cc1	G9a block 15.8µM
CCOC(=O)c1ccc(N2C(=O)c3n[nH]c(-c4cccs4)c3C2c2ccc(C(C)(C)C)cc2)cc1 (stereo not drawn)	G9a block inconclusive, JMJD2A Tudor inh inconclusive (no result: BAZ2B block, Six1-Eya2 inh, CtBP-E1A inh)
COc1ccc(C(=O)OC2C[C@H]3CC[C@@H](C2)N3C)cc1OC (stereo partly drawn)	none (no result: HP1b chromo inh, BAZ2B block, Six1-Eya2 inh, CtBP-E1A inh, JMJD2A Tudor inh)
O=C1C=CC(=O)c2c(O)cccc21	G9a block inconclusive (no result: HP1b chromo inh, BAZ2B block, Six1-Eya2 inh, CtBP-E1A inh, JMJD2A Tudor inh) | ME-1 growth 22.4µM
O=C(Nc1cccc(F)c1)N1CC2(CCN(C(=O)Oc3ccccc3)CC2)C1	none (no result: HP1b chromo inh, BAZ2B block, Six1-Eya2 inh, CtBP-E1A inh, JMJD2A Tudor inh)
CCN(CC)c1ccc(N=Cc2c(O)n(Cc3ccccc3)c(=O)[nH]c2=O)cc1	Six1-Eya2 inh -72.2!
CCOc1ccccc1-n1c(O)c(C=Nc2ccc(N(CC)CC)cc2)c(=O)[nH]c1=O	BAZ2B block inconclusive, G9a block 50.1µM, JMJD2A Tudor inh inconclusive
NC(Cc1cc(O)c(O)cc1O)C(=O)O (stereo not drawn)	BAZ2B block 0.891µM, G9a block 0.447µM (no result: HP1b chromo inh, Six1-Eya2 inh, CtBP-E1A inh, JMJD2A Tudor inh) | ME-1 growth inactive
COc1ccc(S(=O)(=O)N2Cc3cnnn3-c3ccccc3C2C#N)cc1 (stereo not drawn)	none (no result: BAZ2B block, G9a block)
Cc1cccc(NC(=O)Cn2cc(C(=O)c3ccccc3)c3ccccc32)c1	none (no result: Six1-Eya2 inh, CtBP-E1A inh)
CC(C)[C@@]1(NC(=O)[C@@H]2C[C@H]3c4cccc5[nH]cc(c45)C[C@@H]3N(C)C2)O[C@]2(O)[C@H]3CCCN3C(=O)CN2C1=O	none (no result: HP1b chromo inh, BAZ2B block, Six1-Eya2 inh, CtBP-E1A inh, JMJD2A Tudor inh)
CCCCC(=O)c1c(O)c2ccccc2oc1=O	G9a block 44.7µM, JMJD2A Tudor inh inconclusive
CC(C)C[C@H]1C(=O)N2CCCC2[C@]2(O)O[C@](NC(=O)[C@@H]3C=C4c5cccc6[nH]cc(c56)CC4N(C)C3)(C(C)C)C(=O)N12 (stereo partly drawn)	BAZ2B block inconclusive, G9a block 39.8µM, JMJD2A Tudor inh inconclusive | ME-1 growth inconclusive
Cc1cc(OCC(=O)N2CCCN(C)CC2)ccc1Cl	none
N#CC1c2ccccc2-n2nncc2CN1S(=O)(=O)c1cc(Cl)cc(Cl)c1 (stereo not drawn)	JMJD2A Tudor inh 89.1µM (no result: BAZ2B block, G9a block)
Clc1ccc(OCCCN2CCCC2)cc1Cl	HP1b chromo inh inconclusive, BAZ2B block inconclusive, G9a block 10µM, JMJD2A Tudor inh 3.98µM
CC(C)[C@H]1C(=O)N2CCC[C@H]2[C@]2(O)O[C@](NC(=O)[C@@H]3C=C4c5cccc6[nH]cc(c56)C[C@H]4N(C)C3)(C(C)C)C(=O)N12	BAZ2B block inconclusive, CtBP-E1A inh inconclusive, G9a block 10µM | ME-1 growth inactive
